High-throughput results deposited in PubChem by several laboratories.
Shown are actives, neighbours in structure and some others; about 2.2% of the full set was active somewhere.
ABCB6 inh 2: ABCB6 transporter inhibitors, primary screen, K562-ABCB6 cells, flow cytometry, MLPCN library; ATP-binding cassette sub-family B member 6 (Homo sapiens), Q9NP58; K562-ABCB6 porphyrin accumulation, 1 h; active compounds read low; fluorescence ratio to DMSO, % at 10 µM; 0.19% of 360,000 active;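 active = fluorescence ratio to DMSO below 75%, the collection mean minus 3 SD; inconclusive = too few cells collected in the well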;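 note: signal is porphyrin accumulated inside mitochondria; 100% equals median channel fluorescence of DMSO control wells; lower ratio means ABCB6 inhibition with less porphyrin fluorescence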
MIN6 prolif: inducers of MIN6 beta-cell proliferation, primary screen, ATP luminescence, uHTS. proliferation, % at 10 µM. MIN6 cells proliferation, ATPlite luminescence, 48 h; cells starved in 0.2% serum; 100% = growth in 10% serum. 0.29% of 330,000 active. AID 2380, 2010;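 active = compounds whose signal lies at least 3.5 SD above the mean of all wells on their plate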;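 note: 0% = DMSO-treated cells in low-serum medium and 100% = 10% serum control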
Cardio protect: cardioprotection against H2O2-induced cell death, primary screen, uHTS, H9c2 cells, ATPLite luminescence; H9c2 cardiomyocytes, H2O2 injury protection, 2 h; protection from H2O2 cell death, % at 20 µM; 0.63% of 360,000 active; AID 588492, 2011;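 active = compounds giving at least 50% protection of heart cells from peroxide-induced death in the single-dose screen, raw or plate-pattern-corrected value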;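 note: 0% = DMSO wells with peroxide and 100% = DMSO wells without peroxide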
iPSC survival up: enhancers of single-cell hiPSC survival, primary screen, ATPlite luminescence | 100% = ROCK inhibitor wells, 0% = DMSO | AID 602274, 2012 | survival enhancement, % at 20 µM | 0.044% of 360,000 active; in the data active = survival enhancement above about 18%;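 note: cells exposed to compounds for 16 hours before the ATP read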
Myeloid diff MLP: induction of myeloid progenitor differentiation, primary screen, cell-based, flow cytometry, MLPCN library. ER-HoxA9 myeloid progenitors, lysozyme-GFP differentiation. calls only at 10 µM. 1% of 360,000 active;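 active = normalized GFP-positive differentiation at or above the plate's own cutoff, the solvent-only control mean plus 3 SD; inconclusive = no clear call, values can overlap the other calls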;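 note: cells exposed to compound for four days before flow analysis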
Numbers without * were called inactive; i = inactive; u = inconclusive; x = no result given; + = active, no number.

SMILES	ABCB6 inh 2	MIN6 prolif	Cardio protect	iPSC survival up	Myeloid diff MLP
CCOC(=O)N1CCN(C(=O)/C(=C/c2ccccc2OC)NC(=O)c2ccccc2)CC1	97	3	0	-2	i
Cc1ccc2c(CNCc3ccccc3)cc(=O)oc2c1	103	0	-3	-1	i
CCc1ccc(C2NC(=O)c3ccccc3O2)cc1 (centres undefined)	99	-4	28	0	i
Oc1nc(Nc2cccc(Cl)c2)sc1/C=C1\C=Nc2ccccc21	98	0	-7	4	i
CC(=O)N(CN1C(=O)CCC1=O)c1ccc(Cl)c(Cl)c1	94	-2	2	-1	i
Cn1c(O)c(N=Nc2nc(-c3ccccc3)cs2)c2ccccc21	110	-2	62*	3	i
COc1ccccc1CN1CC(C(=O)NCc2c(F)ccc(C)c2F)CCC1=O (centres undefined)	94	-1	3	1	i
CC1CCCC(C)N1C(=O)c1cc(-c2ccco2)on1 (centres undefined)	100	0	1	0	+
CC(OC(=O)CCc1nc2ccccc2c(=O)[nH]1)C(=O)Nc1ccc2c(c1)OCO2 (centres undefined)	100	-5	50*	-1	i
OC1CCN(c2c3c(nc4cc(-c5cccc(F)c5)nn24)CCCC3)CC1	94	-2	59*	-1	i
CCc1nnc(NC(=O)C2CCN(C(=O)c3ccco3)CC2)s1	93	0	-1	0	i
CCCn1c(NC(=O)c2ccccc2)nc2ccccc21	101	-6	52*	1	i
Cc1nn(C)c(C(=O)NC2C3CC4CC(C3)CC2C4)c1Cl (centres undefined)	97	7.7*	5	1	i
CN1/C(=C\C(=O)CN2C(=O)NC3(CCCCCC3)C2=O)C(C)(C)c2ccccc21	502	-4	-19	-1	+
CN(CC(=O)Nc1cccc(F)c1)C(=O)CCCc1nc2ccccc2c(=O)[nH]1	106	-6	60*	0	i
CCCN1C(=O)c2ccc(C(=O)Nc3nccs3)cc2C1=O	94	-3	4	0	i
CC(C)(C)OC(=O)CNC(=O)c1[nH]cnc1C(=O)Nc1ccc(CNC(=O)OC(C)(C)C)cc1	94	-1	87*	-1	u
CC1=C(CC[C@@H](C)CO)OC2CC3C4CCC5CC(O)CCC5(C)C4CC(=O)C3(C)C12 (some centres undefined)	93	1	50*	-1	i
COc1nnc(-c2ccc(C)c(S(=O)(=O)NCCO)c2)c2ccccc12	124	2	62*	0	i
O=C(NC1CCCCC1)c1cc2ccccc2cc1O	88	-6	-8	1	i
Cc1ccccc1NC(=O)COc1coc(CN2CCCc3ccccc32)cc1=O	101	-2	-1	0	i
Nc1ccc(C(=O)NCCCCCCNC(=O)c2ccc(N)cc2)cc1	97	-1	6	0	i
CC(C)(C)C(=O)/C=C(\N)c1ccccn1	101	-1	12	-2	+
N=C1C(c2nc(-c3cccc([N+](=O)[O-])c3)cs2)=C(O)CN1NC(=O)c1ccco1	106	-5	2	-2	i
Cc1cccc(/C=C2\Sc3ccc(C(=O)N4CCCCC4)cc3N(C)C2=O)c1	99	-7	-11	-1	i
CCOC(=O)CNC(=O)N1CCCC(C(=O)c2ccc3c(c2)OCO3)C1 (centres undefined)	106	-2	2	-3	+
Cc1nnc(SCC(=O)N2CCN(S(=O)(=O)c3ccccc3)CC2)n1Cc1ccccc1	101	2	2	-4	i
Cc1cccc(/C=N/NC(=O)c2c(-c3ccccc3)noc2C)c1O	98	-7	54*	0	i
